# Calls of active or inactive are those of the source. The calls were made as follows: active = hit-call score of the fitted dose curve at least 0.9, where 1 is the maximum; inactive = score below 0.9.
# Experiments:
# [1] = ATG_CRE_CIS: Attagene CIS-FACTORIAL HepG2 Assay for human cAMP Responsive Element (CRE) binding protein 3 (AID 2282926); settings: HepG2 CRE cis-reporter, Attagene multiplexed mRNA; actives raise or lower the signal
# Summary of the method: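 HepG2 cells transiently transfected with cis-element-driven multiple reporter transcription units; CRE reporter mRNA measured 24 h after dosing by RT-PCR, 6-FAM labelling, HpaI digestion and capillary electrophoresis. Bidirectional fit versus DMSO baseline.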
# [2] = target: CCAAT/enhancer-binding protein beta (Homo sapiens) (UniProt P17676); test: ATG_C_EBP_CIS: Attagene CIS-FACTORIAL HepG2 Assay for human CCAAT/Enhancer Binding Protein (C/EBP) beta (AID 2282927); settings: HepG2 Attagene cis-factorial transcription factor reporter; actives raise or lower the signal
# Sequence of CCAAT/enhancer-binding protein beta (Homo sapiens) (P17676 whole entry, looked up): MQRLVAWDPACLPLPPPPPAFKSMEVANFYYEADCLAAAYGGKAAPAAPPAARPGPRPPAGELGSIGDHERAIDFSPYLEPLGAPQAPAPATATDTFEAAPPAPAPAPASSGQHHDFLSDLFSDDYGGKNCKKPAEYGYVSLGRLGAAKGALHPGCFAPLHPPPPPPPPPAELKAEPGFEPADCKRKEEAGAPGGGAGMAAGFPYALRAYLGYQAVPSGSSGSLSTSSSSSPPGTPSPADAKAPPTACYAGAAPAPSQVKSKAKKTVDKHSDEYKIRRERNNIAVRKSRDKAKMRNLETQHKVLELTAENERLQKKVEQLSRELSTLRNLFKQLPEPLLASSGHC
# Summary of the method: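 Endogenous transcription factor activity in human liver HepG2 cells is inferred from induction of a CEBPB-linked reporter mRNA. Exposure lasts 24 h; activity is fitted in both directions relative to DMSO.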
# [3] = target: Aryl hydrocarbon receptor (Homo sapiens) (UniProt P35869); test: ATG_Ahr_CIS: Attagene CIS-FACTORIAL HepG2 Assay for human Aryl Hydrocarbon Receptor (Ahr) (AID 2282930); settings: HepG2 AhR cis-factorial reporter transcription; actives raise or lower the signal
# Sequence of Aryl hydrocarbon receptor (Homo sapiens) (P35869 whole entry, looked up): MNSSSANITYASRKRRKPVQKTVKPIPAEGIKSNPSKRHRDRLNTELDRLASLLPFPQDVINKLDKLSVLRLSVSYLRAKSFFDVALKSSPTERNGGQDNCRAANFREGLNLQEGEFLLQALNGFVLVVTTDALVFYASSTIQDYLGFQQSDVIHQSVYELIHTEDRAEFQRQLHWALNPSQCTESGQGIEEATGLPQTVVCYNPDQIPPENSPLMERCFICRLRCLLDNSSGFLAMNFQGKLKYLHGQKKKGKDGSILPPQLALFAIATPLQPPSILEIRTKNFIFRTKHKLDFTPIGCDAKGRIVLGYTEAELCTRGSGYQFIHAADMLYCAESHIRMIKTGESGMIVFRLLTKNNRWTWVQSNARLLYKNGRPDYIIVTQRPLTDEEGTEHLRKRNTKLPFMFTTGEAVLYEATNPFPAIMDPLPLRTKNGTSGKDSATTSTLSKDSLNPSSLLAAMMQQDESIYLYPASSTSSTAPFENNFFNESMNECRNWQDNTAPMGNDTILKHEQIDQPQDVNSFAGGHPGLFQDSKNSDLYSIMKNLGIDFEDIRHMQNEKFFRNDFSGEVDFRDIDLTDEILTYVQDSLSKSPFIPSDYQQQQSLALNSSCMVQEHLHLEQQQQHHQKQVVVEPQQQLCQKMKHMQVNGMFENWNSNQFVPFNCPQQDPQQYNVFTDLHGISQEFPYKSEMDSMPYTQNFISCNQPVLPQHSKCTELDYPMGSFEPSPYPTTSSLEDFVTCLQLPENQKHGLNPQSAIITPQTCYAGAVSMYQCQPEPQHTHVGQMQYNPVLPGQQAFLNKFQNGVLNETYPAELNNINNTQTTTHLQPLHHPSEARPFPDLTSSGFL
# Summary of the method: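 Transient MRTU transfection of HepG2 → 24 h compound exposure → total RNA, oligo(dT) RT → PCR, 6-FAM extension, HpaI cut → CE fluorescence. DMSO = baseline; bidirectional curve fit.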
# [4] = ATG_AP_2_CIS: Attagene CIS-FACTORIAL HepG2 Assay for human Activator Protein 2 (AP-2) (AID 2282932); settings: HepG2 AP-2 cis-reporter, Attagene transcription factor profiling; actives raise or lower the signal
# Summary of the method: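 HepG2, transient MRTU transfection, cis-regulated reporters; 24 h compound exposure; RNA isolated, RT-PCR, 6-FAM labelling, HpaI digest, CE fluorescence. DMSO = negative control/baseline, bidirectional fit.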
# [5] = target: Retinoic acid receptor alpha (Homo sapiens) (UniProt P10276); test: ATG_DR5_RAR_CIS: Attagene CIS-FACTORIAL HepG2 Assay for human Retinoic Acid Receptor Alpha (RARE), DR5 submotif (AID 2282934); settings: HepG2 Attagene cis-factorial RARE DR5 reporter, mRNA; actives raise or lower the signal;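 as to AC50: reporter responds to endogenous RAR alpha beta and gamma in HepG2 not RARA alone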
# Sequence of Retinoic acid receptor alpha (Homo sapiens) (P10276 whole entry, looked up): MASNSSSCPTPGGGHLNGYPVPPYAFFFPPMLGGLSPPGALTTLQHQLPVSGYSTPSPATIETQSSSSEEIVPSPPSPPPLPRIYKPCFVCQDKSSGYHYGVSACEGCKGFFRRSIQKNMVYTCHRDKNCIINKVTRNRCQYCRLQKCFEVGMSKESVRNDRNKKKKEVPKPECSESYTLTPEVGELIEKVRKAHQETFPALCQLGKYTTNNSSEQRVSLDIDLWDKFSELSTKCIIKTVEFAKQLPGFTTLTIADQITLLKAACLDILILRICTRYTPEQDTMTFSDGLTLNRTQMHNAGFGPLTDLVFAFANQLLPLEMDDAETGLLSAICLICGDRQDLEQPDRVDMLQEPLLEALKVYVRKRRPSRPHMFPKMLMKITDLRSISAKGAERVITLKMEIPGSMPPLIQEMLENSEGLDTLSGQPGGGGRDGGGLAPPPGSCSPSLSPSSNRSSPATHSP
# Summary of the method: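 Transient MRTU transfection of HepG2; 24 h compound treatment; TriZol RNA, oligo(dT) RT, PCR, FAM labelling, capillary electrophoresis. Bidirectional fit vs DMSO. Endogenous TF activity at DR5 RARE.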
# [6] = target: Transcription factor E2F1 (Homo sapiens) (UniProt Q01094); test: ATG_E2F_CIS: Attagene CIS-FACTORIAL HepG2 Assay for human E2F Transcription Factor 1 (AID 2282935); settings: HepG2 Attagene cis-reporter, E2F reporter RNA transcripts; actives raise or lower the signal
# Sequence of Transcription factor E2F1 (Homo sapiens) (Q01094 whole entry, looked up): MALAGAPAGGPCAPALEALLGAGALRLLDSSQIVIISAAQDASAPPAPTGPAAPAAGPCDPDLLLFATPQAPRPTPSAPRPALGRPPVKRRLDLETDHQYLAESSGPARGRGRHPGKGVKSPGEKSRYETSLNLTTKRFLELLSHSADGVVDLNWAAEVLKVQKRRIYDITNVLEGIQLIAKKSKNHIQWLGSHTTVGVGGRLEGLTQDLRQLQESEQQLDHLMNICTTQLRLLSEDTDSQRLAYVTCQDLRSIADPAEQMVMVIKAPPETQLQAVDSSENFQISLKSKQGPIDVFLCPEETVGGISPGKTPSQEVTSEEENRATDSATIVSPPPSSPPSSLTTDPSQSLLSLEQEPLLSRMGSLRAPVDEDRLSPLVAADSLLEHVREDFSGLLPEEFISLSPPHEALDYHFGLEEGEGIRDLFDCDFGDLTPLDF
# Summary of the method: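 Cis-element reporter mRNA induction in transiently transfected HepG2, 24 h exposure. Activity fitted in both directions relative to DMSO negative control.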
# [7] = ATG_E_Box_CIS: Attagene CIS-FACTORIAL HepG2 Assay for human Enhancer Box (E-box) (AID 2282936); settings: HepG2 E-box cis-reporter transcription, actives raise or lower the signal
# Summary of the method: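 Cells: HepG2 (human liver), transient MRTU transfection. Exposure 24 h. RNA → oligo(dT) RT → PCR → 6-FAM label → HpaI → CE. Activity fitted both directions relative to DMSO.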
# [8] = ATG_M_61_CIS: Attagene CIS-FACTORIAL HepG2 Assay for M61 Transcription Factor (Internal Marker) (AID 2282937); settings: HepG2 Attagene CIS-FACTORIAL M61 internal marker reporter; actives raise or lower the signal
# Summary of the method: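 Endogenous transcription factor activity in HepG2 is read through transiently transfected cis-element reporter units. After 24 h dosing, RNA undergoes reverse transcription, PCR and primer extension with 6-FAM before capillary electrophoresis; DMSO-referenced bidirectional fit.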
# [9] = ATG_EGR_CIS: Attagene CIS-FACTORIAL HepG2 Assay for human Early Growth Response 1 (EGR1) (AID 2282938); settings: HepG2 Attagene CIS-FACTORIAL EGR reporter mRNA; actives raise or lower the signal
# Summary of the method: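 Activity is taken as induction or loss of reporter mRNA versus DMSO, fitted bidirectionally. Transcripts from cis-regulated reporter units in transiently transfected HepG2 were measured after 24 h by RT-PCR with capillary electrophoresis.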
# [10] = ATG_AP_1_CIS: Attagene CIS-FACTORIAL HepG2 Assay for human Activator Protein 1 (AP-1) (AID 2282931); settings: HepG2 Attagene cis-factorial AP-1 reporter mRNA; actives raise or lower the signal
# Summary of the method: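 Multiplexed HepG2 reporter assay, 24 h dosing. mRNA induction detected by RT-PCR plus capillary electrophoresis. Activity fitted in both directions against DMSO.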
# [11] = ATG_BRE_CIS: Attagene CIS-FACTORIAL HepG2 Assay for human Bone Morphogenetic Protein (BMP) Response Element (BRE) (AID 2282933); settings: HepG2 BMP response element reporter, Attagene transcription factor profiling; actives raise or lower the signal
# Summary of the method: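 Read-out: reporter mRNA induction quantified by RT-PCR and capillary electrophoresis after 24 h chemical exposure of transfected HepG2 cells. Endogenous factor activity on the BMP response element; gain or loss fitted against DMSO baseline.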
# [12] = ATG_DR4_LXR_CIS: Attagene CIS-FACTORIAL HepG2 Assay for human Liver X Receptor (LXR), DR4 submotif (AID 2282929); settings: HepG2 Attagene DR4 cis-reporter, mRNA transcription; actives raise or lower the signal
# Summary of the method: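 Fluorescence intensity of labelled reporter cDNA fragments, separated by capillary electrophoresis, gives the signal. HepG2 cells bearing cis-regulated reporter constructs were treated 24 h; activity fitted bidirectionally relative to DMSO negative control.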
# [13] = ATG_CMV_CIS: Attagene CIS-FACTORIAL HepG2 Assay for human CMV (Internal Marker) (AID 2282928); settings: HepG2 CMV promoter reporter, transcription factor profiling; actives raise or lower the signal;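 also: endpoint acts as a background internal control marker rather than a target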
# Summary of the method: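 After transient transfection of HepG2 with reporter transcription units driven by cis-regulatory promoters, cells receive test chemical for 24 h. Labeled reporter amplicons, digested with HpaI, are sized and quantified by capillary electrophoresis against DMSO.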
structure (smiles),measurement,setting,value
Clc1ccc(C(Cl)(Cl)Cl)cn1,outcome,[1],inactive
same,outcome,[2],inactive
same,AC50,[3],5.67 µM (active)
same,outcome,[4],inactive
same,outcome,[5],inactive
same,outcome,[6],inactive
same,outcome,[7],inactive
same,outcome,[8],inactive
same,outcome,[9],inactive
O=CCCl,AC50,[1],24.7 µM (active)
same,AC50,[2],25 µM (active)
same,AC50,[3],84.7 µM (active)
same,AC50,[10],165 µM (active)
same,outcome,[4],inactive
same,outcome,[11],inactive
same,outcome,[5],inactive
same,outcome,[6],inactive
same,AC50,[7],183 µM (active)
same,outcome,[8],inactive
same,AC50,[9],38.4 µM (active)
CC(C)[C@H](C(=O)OC(C#N)c1cccc(Oc2ccccc2)c1)c1ccc(OC(F)F)cc1 (stereo not given in full),outcome,[1],inactive
same,outcome,[2],inactive
same,outcome,[12],inactive
same,outcome,[3],inactive
same,outcome,[10],inactive
same,outcome,[4],inactive
same,outcome,[11],inactive
same,outcome,[5],inactive
same,outcome,[6],inactive
C=CC(Cl)CCl (stereo not given),outcome,[1],inactive
same,outcome,[2],inactive
same,outcome,[13],inactive
same,outcome,[3],inactive
same,outcome,[4],inactive
same,outcome,[11],inactive
same,outcome,[6],inactive
same,outcome,[9],inactive
CC(C)(C)c1cc([N+](=O)[O-])cc(C(C)(C)C)c1O,outcome,[1],inactive
same,outcome,[2],inactive
same,outcome,[3],inactive
same,AC50,[10],0.948 µM (active)
same,AC50,[4],16.3 µM (active)
same,AC50,[11],2.01 µM (active)
same,AC50,[5],2.85 µM (active)
same,outcome,[6],inactive
same,outcome,[7],inactive
same,outcome,[8],inactive
same,outcome,[9],inactive
O=S(=O)(Oc1ccc(Cl)cc1)c1ccc(Cl)cc1,outcome,[1],inactive
same,outcome,[2],inactive
same,AC50,[12],34.9 µM (active)
same,outcome,[3],inactive
same,AC50,[10],32.6 µM (active)
same,outcome,[4],inactive
same,outcome,[11],inactive
same,outcome,[5],inactive
same,outcome,[6],inactive
same,outcome,[7],inactive
same,outcome,[8],inactive
same,outcome,[9],inactive
CCC[CH2][Sn]([Cl])([Cl])[CH2]CCC,AC50,[1],0.947 µM (active)
same,AC50,[2],0.33 µM (active)
same,AC50,[12],0.807 µM (active)
same,outcome,[3],inactive
same,outcome,[10],inactive
same,outcome,[4],inactive
same,AC50,[11],0.316 µM (active)
same,outcome,[5],inactive
same,outcome,[6],inactive
same,outcome,[7],inactive
same,outcome,[8],inactive
BrCCCCBr,outcome,[1],inactive
same,outcome,[2],inactive
same,outcome,[12],inactive
same,outcome,[3],inactive
same,outcome,[10],inactive
same,outcome,[4],inactive
same,outcome,[11],inactive
same,outcome,[6],inactive
same,outcome,[8],inactive
same,outcome,[9],inactive
O=S(=O)(C(Cl)(Cl)Cl)C(Cl)(Cl)Cl,AC50,[1],15.2 µM (active)
same,outcome,[2],inactive
same,outcome,[12],inactive
same,outcome,[3],inactive
same,AC50,[10],2.78 µM (active)
same,outcome,[4],inactive
same,AC50,[11],18.7 µM (active)
same,outcome,[5],inactive
same,AC50,[6],6.13 µM (active)
same,AC50,[7],14.7 µM (active)
same,outcome,[8],inactive
same,AC50,[9],17.3 µM (active)
CC1CC(=O)O1 (stereo not given),outcome,[1],inactive
same,outcome,[2],inactive
same,outcome,[3],inactive
same,outcome,[10],inactive
same,outcome,[4],inactive
same,outcome,[5],inactive
same,outcome,[6],inactive
same,outcome,[7],inactive
same,outcome,[8],inactive
same,outcome,[9],inactive
CCN(N=O)C(N)=O,outcome,[1],inactive
same,outcome,[2],inactive
same,outcome,[12],inactive
same,outcome,[3],inactive
same,outcome,[10],inactive
same,outcome,[4],inactive
same,outcome,[5],inactive
same,outcome,[6],inactive
same,outcome,[7],inactive
same,outcome,[8],inactive
CC(C)CC(C)(c1ccc(O)cc1)c1ccc(O)cc1,outcome,[1],inactive
same,outcome,[2],inactive
same,AC50,[12],11.1 µM (active)
same,outcome,[3],inactive
same,AC50,[10],11.1 µM (active)
same,outcome,[4],inactive
same,outcome,[11],inactive
same,outcome,[5],inactive
same,outcome,[6],inactive
same,outcome,[7],inactive
same,outcome,[8],inactive
same,AC50,[9],17.5 µM (active)
